Test system: VDR:RXRa (NR concentration 270 nM, RXRa partner concentration 90 nM)
Assay: PBM binding z-score (relative to random genomic background probes); higher = stronger binding; sequences stand for … in GC…GCGATTGACAGCGTAGAATGAAGG
Description: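 Protein-binding microarray (Agilent 4x180K custom design, double-stranded 60-nt probes: 5' GC cap, 34-nt variable region, 24-nt constant primer region; full probe sequence given). Purified or IVT nuclear receptor:RXRα heterodimers (3:1 NR:RXRα, mostly 270:90 nM) or homodimers were incubated for 1 h in PBS with 2% milk and no ligand, then detected with Alexa488 antibodies. Fluorescence from o1-orientation probes (~5 replicates averaged) was converted to z-scores against 500 random hg19 background probes. Variable regions are seed direct-repeat (DR0–DR5) sites, all their single-nucleotide variants and half-site ablations.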

Sequence | PBM binding z-score
TGAATCAGGTTATAAGATCAGGGAACGTTGCAAA | -0.0764
GCGACTTGGGCATCAGCAGGTTACCATAACTTAA | -0.417
CTCGAAGGGTCGTGCTCAGGTGAGTATACCAAAC | 1.59
GTACCACGGTGAATAGGTCGTTGATGAGTAGGCG | -0.0883
ACTATTAGTTGAGACGTGGGCAACCGATAGGTTG | -0.5
TCTGCTAGGTCAGTTGCTCAGCTAACGAGCTGCC | -0.466
ATGTCTAGGTAAAGTTCAGTGAAAGATCGATAGA | 1.8
CGTCCAAGGTCAAGGTCCGTGAAAGAGACTCGAA | 4.04
CCGACTGGGCCAGAAAGGTTACCATACCATCCGG | 0.479
CCTTACGGGTCACTCCAGGTTACAGCATCGGAGT | 3.95
AATACATGGTCACTAGGCCAGAGTAGGTACGAAT | -0.0294
TAGCCTAGGTCATCCGGGCCAGTATAGTGTCGGC | 3.81
CCTAGCAGGCCAGGGGCACTCAAGCATTTCGCTT | -0.66
ATCGAAAGGTCGAGGTGATTATAGAGAAAGGGAA | 2.43
CCTACTGGGCCATCAGGTCATTGACATCAACGTT | 1.64
ATATGTAGGTTAAGGGTCACTCAGGTTGGTTCGC | 5.43
TCGAGTAGGTTAGGGGCTTTCAGAATGGCGTCGA | -0.3
AGTCAAAGTTCACTAAGTAACGTAAGATTCAGCT | 3.9
GATACAGGGTCAAGGCCAGACTACGCGTATTGAT | 4.28
CCACACAGGTGAAAGGTAACTCAGTCTGGTACGC | 1.05

Sequence | PBM binding z-score
TCTTGTAGATCAATAGAGGTTAAGTAAGTGCGCT | 2.65
TTTCGGAGGACACGAAAGGTCAGAGCTCGACATC | 3.54
ATCTCTAGGTAACCAAGGTCAGTGAATGCCGAAC | 3.67
CCTGCTAGGTCATGGTCAGATAATCTACAGTATG | 1.62
CAAACTAGCTCAAAGGTCAAAGTCGAGCCAACCA | 4.72
CAGCCTAGATCAGGGCCAGTATAGGAGGAACGTT | -0.746
CCTGACAGGTGAAAGGTAACTCAGTCTGGTACGC | 0.319
ATATGTAGGTTACATCCGGGTCATTCAGGCTATG | 4.26
TCTAGTTGGTCACGGAGGTCAGACACGACGGGTA | 4.68
CCGACTCGGGCAAAGGTTACCATACTCAGTACGA | 1.33
TTACCAAGATGAGCTGAGGTCGTTGATCCAACTC | 1.35
CCTTACGGGTCACTGACAGGTTATGGCATTTGGA | 3.75
AGTCAAAGTTCAGGACGAGGTAACGTAAAGCACG | 2.85
CCAGACGGGTGAGAAGGTAACTCAGCCTCGATTA | -0.516
CGAACTAGGTCATCCATGACAGTGAATACATTGA | 2.45
GCAGACAGGTGAGACGCAGGTAACTCAGGGTGGC | -0.432
GTACTAAGGTGAATAGGTCGTTGATGAGTAGGCG | 1.24
ACTATTAGCTGAGACGAGGGCAACCGATAGGTTG | 0.232
AGAATGAGGTTACCAAAGATCAGAGAAACGCTTG | 1.36
GCGACTGGGGCATCAGCAGGTTAGCATAACTTAA | -0.526

Reference: the supplement of paper PMC6555819
